Counter-ions that a name gives are not always drawn. ± gives the standard deviation of the averaged measurements. The full ranking holds about 1,900 compounds; the median of “normalised cell viability (NPI; 0 = phenylarsine oxide control, 1 = DMSO control)” is about 1, and the lowest 2% start at about 0.039. The full list was thinned out, with the lowest values kept by preference.
System: NCI-H1944
Experiment: normalised cell viability (NPI; 0 = phenylarsine oxide control, 1 = DMSO control) (fraction of DMSO control); NCI-H1944 is a non-small cell lung cancer line; higher = more viable cells (less compound toxicity)
Conditions: 6 days
[1] = glucocorticoid arm: hydrocortisone 2.75 uM co-treatment, compound 1 µM
[2] = glucocorticoid arm: hydrocortisone 2.75 uM co-treatment, compound 5 µM
[3] = glucocorticoid arm: hydrocortisone 2.75 uM pre-treated 2 days and continued, compound 1 µM
[4] = glucocorticoid arm: hydrocortisone 2.75 uM pre-treated 2 days and continued, compound 5 µM
[5] = glucocorticoid arm: vehicle, compound 1 µM
[6] = glucocorticoid arm: vehicle, compound 5 µM
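Also: CTB read-out in 384-well plates, triplicate wells, NPI normalised per plate against 1 µM phenylarsine oxide (0) and 0.1% DMSO (1) controls.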

Row | SMILES | normalised cell viability [1] | normalised cell viability [2] | normalised cell viability [3] | normalised cell viability [4] | normalised cell viability [5] | normalised cell viability [6]
1 | C1CN1c1nc(N2CC2)nc(N2CC2)n1 [Triethylenemelamine] | 1.023 ± 0.0058 | 0.775 ± 0.022 | 1.017 ± 0.0058 | 0.989 ± 0.015 | 0.993 ± 0.0082 | 0.273 ± 0.028
2 | C=CCN(C1=NCCN1)c1c(Cl)cccc1Cl [Alinidine] | 0.999 ± 0.012 | 0.992 ± 0.016 | 1.02 ± 0.049 | 1 ± 0.021 | 0.9973 ± 0.0031 | 0.9913 ± 0.0035
3 | O=C1C=CC(=O)C=C1 [p-Benzoquinone] | 1.007 ± 0.0058 | 1.01 ± 0.012 | 1.006 ± 0.0075 | 0.999 ± 0.03 | 1.01 ± 0.012 | 0.999 ± 0.011
4 | Cc1nc(-c2ccc(-c3ccc(C(=O)N4CCc5cc6c(cc54)C4(CCN(C)CC4)CO6)cc3)c(C)c2)no1 | 0.994 ± 0.0066 | 0.356 ± 0.53 | 1.02 ± 0.02 | 1.1 ± 0.021 | 0.994 ± 0.014 | 0.00588 ± 0.0059
5 | CC1C2Cc3ccc(O)cc3C1(C)CCN2CC1CC1 (single isomer, unassigned; (+)) [(+)-Cyclazocine] | 1.001 ± 0.0085 | 1.003 ± 0.0058 | 1 ± 0.01 | 0.978 ± 0.013 | 1.01 | 0.9993 ± 0.0095
6 | CCCN(CCC)C1CCc2cccc(O)c2C1 (racemic) [(±)-8-Hydroxy-DPAT hydrobromide] | 1.02 ± 0.017 | 1.01 ± 0.01 | 1.01 ± 0.01 | 1.004 ± 0.0098 | 0.9967 ± 0.0058 | 0.9947 ± 0.0067
7 | C=CCN1CC[C@]23c4c5ccc(O)c4O[C@H]2/C(=N/N=C2\CC[C@@]4(O)[C@H]6Cc7ccc(O)c8c7[C@@]4(CCN6CC=C)[C@H]2O8)CC[C@@]3(O)[C@H]1C5 [Naloxonazine dihydrochloride] | 0.9893 ± 0.008 | 1.03 ± 0.02 | 1 ± 0.01 | 1.03 ± 0.064 | 0.9877 ± 0.0015 | 1.01 ± 0.01
8 | CC[C@H]1CN2CCc3cc(OC)c(OC)cc3[C@@H]2C[C@@H]1C[C@H]1NCCc2cc(OC)c(OC)cc21 [Emetine dihydrochloride hydrate] | 0.0625 ± 0.016 | 0.0175 ± 0.00036 | 0.342 ± 0.016 | 0.165 ± 0.0093 | 0.0125 ± 0.001 | 0.0108 ± 0.0029
9 | CCCN(CCC)[C@@H]1CCc2c(F)ccc(O)c2C1 [R(+)-UH-301 hydrochloride] | 1.013 ± 0.0058 | 1.017 ± 0.0058 | 1.03 ± 0.021 | 1.017 ± 0.0058 | 1.02 | 1.017 ± 0.0058
10 | OC[C@H]1O[C@@H](n2cnc3cc(Cl)c(Cl)cc32)[C@H](O)[C@@H]1O [5,6-Dichlorobenzimidazole riboside] | 1.007 ± 0.0058 | 0.998 ± 0.013 | 1.007 ± 0.0058 | 1.03 ± 0.01 | 0.988 ± 0.008 | 0.991 ± 0.0053
11 | NC1CCc2cc(O)c(O)cc2C1 (configuration not stated) [6,7-ADTN hydrobromide] | 1.001 ± 0.009 | 1.01 ± 0.011 | 0.992 ± 0.022 | 1.002 ± 0.0068 | 0.98433 ± 0.00058 | 0.9887 ± 0.0059
12 | O=C[C@H](Cl)[C@@H](O)[C@H](O)[C@H](O)CO [2-Chloro-2-deoxy-D-glucose] | 1 ± 0.013 | 0.9953 ± 0.0015 | 1.01 ± 0.012 | 0.994 ± 0.01 | 0.9807 ± 0.0011 | 0.9817 ± 0.0067

From the supplement of paper PMC8285479
